Laboratory results published in PubChem BioAssay AID504332 (National Center for Advancing Translational Sciences (NCATS), 2011).
About 31,000 (8.9%) of roughly 350,000 compounds were called active. Roughly 15% stayed inconclusive and do not appear here. Calls come from the whole dose curve; as a rule, active = well fitted inhibition curve with a large enough effect; inconclusive = small, poorly fitted or top-dose-only effect; inactive = no such curve, though single readings can be large or run the other way. The list comes from a sample in which actives are over-represented; it also holds similar structures and randomly drawn compounds.

Target: Histone-lysine N-methyltransferase EHMT2 (Homo sapiens) (UniProt Q96KQ7)
Sequence (Q96KQ7 913-1193 limits assumed): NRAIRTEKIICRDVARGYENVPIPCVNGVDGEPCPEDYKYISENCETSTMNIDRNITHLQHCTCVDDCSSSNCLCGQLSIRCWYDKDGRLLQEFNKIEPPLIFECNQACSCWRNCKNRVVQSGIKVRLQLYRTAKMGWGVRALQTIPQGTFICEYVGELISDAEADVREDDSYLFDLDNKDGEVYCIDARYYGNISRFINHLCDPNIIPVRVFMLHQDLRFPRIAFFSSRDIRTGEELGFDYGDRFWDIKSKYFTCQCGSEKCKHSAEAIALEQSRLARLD
Experiment: qHTS Assay for Inhibitors of Histone Lysine Methyltransferase G9a; note: nearly all actives have a fitted effect of over 75% in size
Settings: G9a H3K9 monomethylation, AlphaScreen, 2 h; series mostly up to 59 µM; activity, negative = inhibition: at the top concentration
How it was run: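 AlphaScreen detection with an anti-monomethyl H3K9 antibody quantified product after a 2 h room-temperature reaction containing 500 nM biotinylated H3K9 peptide, 20 µM SAM and 20 nM enzyme, which had been preincubated 15 min with compound.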
% is set by controls: 0 for no effect and ±100 for the full control effect; potency is the fitted concentration of half-maximal effect.

Compound	activity, negative = inhibition	Potency
Cc1ccc(/C=C/C(=O)OCC(=O)Nc2cccnc2Cl)cc1	5.18% [at 12.7 µM] (inactive)	
O=C(CSCc1cnn(-c2ccccc2)c1-n1cccc1)NCc1ccccc1Br	-6.39% (inactive)	
O=C(CSc1ncccn1)NCCc1ccccc1	21.5% (inactive)	
Cc1noc(C)c1C(=O)NCC1COc2ccccc2O1 (stereo not drawn)	-3.43% [at 2.33 µM] (inactive)	
O=C1NC(c2cccc(Cl)c2)Nc2ccccc21 (stereo not drawn)	-1.01% [at 102 µM] (inactive)	
Cc1ccc(OCC(O)CN2CCN(CC(O)COc3ccc(C)cc3Cl)CC2)c(Cl)c1 (stereo not drawn)	23.1% [at 102 µM] (inactive)	
Cc1nnc(NC(=O)CSc2nccn2-c2cccc(C)c2C)s1		50.1 µM (active)
O=C(CCNC(=O)c1ccc(Br)cc1)NCC(c1ccco1)N1CCCCC1 (stereo not drawn)	19.9% [at 12.7 µM] (inactive)	
COc1cc(/C(=C/c2ccccc2)c2ccccc2)c2c(c1)oc1ccccc12	39.3% [at 102 µM] (inactive)	
C/C(=N\NC(=S)NC1CCCCC1)c1ccc(C)o1		50.1 µM (active)
CCOc1cc(C2c3c(-c4ccc(Br)cc4)n[nH]c3C(=O)N2c2ccc(Cl)cc2)ccc1O (stereo not drawn)	-2.85% (inactive)	
Cc1cccc(C(=O)Nc2ccc(-c3nc4ncccc4o3)cc2C)c1	-23.1% (inactive)	
Cn1c(=O)c(=O)n(C)c2cc(S(=O)(=O)NCCc3ccccc3)ccc21	29.1% [at 0.501 µM] (inactive)	
COc1ccc(OC)c(-n2c(=S)[nH]c3cc(C(=O)N4CCCCC4)ccc3c2=O)c1	-50% [at 102 µM] (inactive)	
Cc1ccccc1C(=O)NCC(c1ccco1)N1CCc2ccccc21 (stereo not drawn)	12% [at 2.33 µM] (inactive)	
COc1ccc(C(=O)NC(=S)NNC(=O)c2c(-c3ccccc3)noc2C)cc1		5.62 µM (active)
CC1Cc2ccccc2N1S(=O)(=O)c1cccc(C(=O)NCC(c2ccco2)N2CCCC2)c1 (stereo not drawn)		39.8 µM (active)
CCOC(=O)c1ccc(NC(=O)C2CC(=O)NC(=Nc3ccc(C)c(C)c3)S2)cc1 (stereo not drawn)	-67.7% (inactive)	
O=C(NCCN1CCOCC1)c1cccc(S(=O)(=O)Nc2ccc(F)cc2)c1	8.8% [at 12.7 µM] (inactive)	
COc1ccc(C)cc1S(=O)(=O)Nc1cc2c3c(c1)CCC(=O)N3CCC2	5.66% [at 102 µM] (inactive)	
O=C(c1cccc(F)c1)N1CCC2(CC1)CCN(c1ccccc1)CC2	-4.3% [at 12.7 µM] (inactive)	
C[N+](C)(C)CCNC(=O)c1cc[n+](Cc2ccccc2)c(/C=N/O)c1		10 µM (active)
CS(=O)(=O)N1CCN=C1SCc1ccc(F)cc1	53.4% [at 102 µM] (inactive)	
COc1ccc(C(=O)N2CCN(c3ncccn3)CC2)cc1S(=O)(=O)N1CCOCC1	10.4% [at 12.7 µM] (inactive)	
CCC(NC(=O)c1cc(COc2ccc(F)c(F)c2)on1)c1ccncc1 (stereo not drawn)	13.4% [at 12.7 µM] (inactive)	

Compound	activity, negative = inhibition	Potency
Cc1cccc(C)c1NC(=O)CSc1nc2c([nH]1)c(=O)n(C)c(=O)n2C	1.79% (inactive)	
CCCCN(Cc1ccccc1)C(=O)C1CCN(Cc2sccc2C)CC1		14.1 µM (active)
CCCCN(C(=O)CCNC(=O)NC12CC3CC(CC(C3)C1)C2)c1c(N)n(CCCC)c(=O)[nH]c1=O	-3.13% [at 0.501 µM] (inactive)	
CC(Sc1nnc(COc2ccccc2)n1-c1ccccc1)C(=O)O (stereo not drawn)	9.68% [at 0.501 µM] (inactive)	
Cc1ccc(S(=O)(=O)N2CCN(C(=O)CSc3cc(C)ccc3C)CC2)c(C)c1	39.7% [at 102 µM] (inactive)	
CSc1cccc(NC(=O)CN2C(=O)CCc3cc(S(=O)(=O)N4CCCCC4)ccc32)c1	-38.2% (inactive)	
Oc1c(C(c2ccccn2)N2CCOCC2)ccc2cccnc12 (stereo not drawn)		8.91 µM (active)
CCOc1ccc(NC(=O)Nc2cc(C)ccc2OC)cc1	28.6% (inactive)	
CCOc1ccccc1/C=N/Nc1nc2ccccc2o1	15.2% [at 102 µM] (inactive)	
Cc1ccc(-n2nc(C)c3c(C)cc(=O)n(CC(=O)Nc4ccc(C(C)C)cc4)c32)cc1	16.2% (inactive)	
O=C(C1COc2ccccc2O1)N(Cc1cccnc1)c1nc2c(F)cc(F)cc2s1 (stereo not drawn)	-4.58% (inactive)	
Cc1ccc(-n2ncc3c2CCCC3NC(=O)c2cnccn2)cc1C (stereo not drawn)	-6.28% [at 0.501 µM] (inactive)	
c1cc(-c2nn[nH]n2)ccc1CN1CCCCC1	-40.3% [at 102 µM] (inactive)	
Cc1occc1-c1nnc(SCC(=O)NC2CCCCC2)o1	9.17% [at 12.7 µM] (inactive)	
Cc1ccc(Cl)cc1N1CCN(C(=O)CN2C(=O)COc3ccc(S(=O)(=O)N4CCOCC4)cc32)CC1	0.165% (inactive)	
COC(=O)c1ccccc1NC(=O)Cn1c(=O)cc(C)c2c(C)nn(-c3cccc(Cl)c3C)c21	1.79% (inactive)	
CCc1ccc(Sc2cc(C(=O)NCCCOC(C)C)c3ccccc3n2)cc1	14.5% (inactive)	
CCCNC(=S)N1CCC(NC(=O)c2ccc(OC)cc2)CC1	28.9% [at 102 µM] (inactive)	
CCNC(=O)c1cccc(NC(=O)C2CC(=O)N(CCc3ccccc3)C2)c1 (stereo not drawn)	8.14% [at 0.501 µM] (inactive)	
CCOC(=O)C1CCN(Cc2ccc(-c3ccccc3)cc2)CC1		28.2 µM (active)
O=C(COC(=O)c1cccc(Cl)c1)Nc1ccc2[nH]c(=O)[nH]c2c1	10.7% [at 2.33 µM] (inactive)	
O=C(NNC(=S)NC(=O)c1cn(-c2ccccc2)nc1-c1ccccc1)c1ccncc1		25.1 µM (active)
CN(C(=O)Cn1nnc(-c2ccc(F)cc2)n1)C1CCS(=O)(=O)C1 (stereo not drawn)	14.1% [at 12.7 µM] (inactive)	
COc1cccc(-n2c(=O)c3c(C)c(C(=O)N(C)C)sc3n(Cc3cccc(C)c3)c2=O)c1	3.74% (inactive)	
CC1=C(C(=O)OCc2ccc(C)cc2)C(c2c(Cl)cccc2Cl)CC(=O)N1 (stereo not drawn)	7.19% (inactive)	

Compound	activity, negative = inhibition	Potency
CCCCOc1ccc(-c2ncc(C(=O)OCC)c(N)n2)cc1	6.88% [at 12.7 µM] (inactive)	
O=C(Nc1ccccc1)N1CCN(C(=O)Nc2ccccc2)CC1	6.73% [at 102 µM] (inactive)	
Cc1cccc(N2CCN(Cc3c(C)n(C)n(-c4ccccc4)c3=O)CC2)c1C	11.6% [at 12.7 µM] (inactive)	
Cc1nc(-c2ccc([N+](=O)[O-])cc2)c(-c2ccccc2)o1		15.8 µM (active)
Cc1ccc(OCCCCN2CCCCC2)c(Br)c1		11.2 µM (active)
COc1cc2nc(NCC(C)c3ccccc3)n3nc(-c4ccccc4)nc3c2cc1OC (stereo not drawn)	-20.5% (inactive)	
Cc1cc(-c2ccc(C)c(S(=O)(=O)NCCCN(Cc3ccccc3)C(C)C)c2)on1	13.8% [at 102 µM] (inactive)	
CC(CC(=O)Nc1cc(C(F)(F)F)ccc1Cl)c1ccccc1 (stereo not drawn)	9.26% (inactive)	
CN(C)c1ccc(C(CC(=O)O)C(=O)O)cc1 (stereo not drawn)		56.2 µM (active)
COc1cccc(/C=N/Nc2ccc(Cl)nn2)c1	-1.09% [at 102 µM] (inactive)	
CCN(C(=O)Cn1cc(S(=O)(=O)N2CCN(c3ccccc3F)CC2)c2ccccc2c1=O)c1ccc(C)c(C)c1	-32.2% (inactive)	
Cc1ccc(NC2(C#N)C(=O)Nc3ccccc32)cc1 (stereo not drawn)	-25.6% [at 2.33 µM] (inactive)	
CCOC(=O)c1scc(-c2ccc(C)cc2)c1S(=O)(=O)Nc1cc(C)ccc1C	-5.5% (inactive)	
NS(=O)(=O)c1ccc(NC(=O)COc2ccc(S(=O)(=O)NC3CCCCC3)cc2)cc1	3.03% (inactive)	
Cc1sc(C2C(C#N)=C(N)N(c3cccc(Cl)c3)C3=C2C(=O)CCC3)cc1CN1CCOCC1 (stereo not drawn)		15.8 µM (active)
COc1cccc(-c2nnc(SCC(=O)N3CCC(C)CC3)o2)c1	1.74% (inactive)	
CC(=O)c1ccc(NC(=O)CSc2nnc(NC(=O)Nc3ccccc3)s2)cc1	-21.1% (inactive)	
CCCn1c(SCC(N)=O)nnc1C(C)C	13.7% [at 102 µM] (inactive)	
Cc1cc2ccccc2n2c(SCC(=O)N3CCN(C(=O)c4ccco4)CC3)nnc12	-25.7% [at 102 µM] (inactive)	
CCn1c(=O)cc(OCC(=O)Nc2cc(Cl)c(OC)cc2OC)c2ccccc21	-14.6% (inactive)	
COc1ccc(S(=O)(=O)N2CCCCC2)cc1C(=O)NC1CCS(=O)(=O)C1 (stereo not drawn)	-6.27% (inactive)	
CC[C@H](C)C(=O)N[C@H]1CCCN1C(=O)/C=C/c1ccccc1	11.1% [at 2.33 µM] (inactive)	
COc1ccccc1CCNC(=O)CN1C(=O)NC2(CCCC2)C1=O	8.45% [at 0.501 µM] (inactive)	
CCCc1cc(=O)oc2cc(OCC(=O)Nc3ccc(CN4CCOCC4)cc3)c(Cl)cc12	3.1% [at 0.501 µM] (inactive)	
O=c1/c(=C/c2ccc(CNS(=O)(=O)c3ccccc3)o2)sc2n1CCN=2		39.8 µM (active)

Compound	activity, negative = inhibition	Potency
COC(=O)c1cc(Oc2ccc(S(=O)(=O)N3CCOCC3)cc2[N+](=O)[O-])cc(C(=O)OC)c1	19.1% [at 12.7 µM] (inactive)	
CSc1nn(Cc2cccc(C)c2)c(N)c1S(=O)(=O)c1ccccc1	-1.54% (inactive)	
Cn1c(=O)c([N+](=O)[O-])c(Oc2ccccc2)c2ccccc21		39.8 µM (active)
Cc1ccc(C)c2[nH]c(=O)c(CN(Cc3cccnc3)C(=S)NCc3ccco3)cc12		50.1 µM (active)
CC(=O)c1ccc(N2CCN(S(=O)(=O)c3ccc4c(c3)CC(=O)N4C)CC2)cc1	0.477% [at 102 µM] (inactive)	
COc1ccccc1CNC(=O)CS(=O)(=O)c1cccc2nsnc12	3.96% (inactive)	
N#CC1=C(N)N(c2ccc(F)cc2)C(=O)C1		39.8 µM (active)
C=CCOc1ccc(/C=C/C(=O)OCC(=O)NCC2CCCO2)cc1 (stereo not drawn)	6.35% [at 12.7 µM] (inactive)	
O=C(COC(=O)c1ccc2ncsc2c1)Nc1ccc(Cl)cc1	-43.9% [at 12.7 µM] (inactive)	
O=S(=O)(c1ccccc1)c1nc(-c2ccccc2F)oc1NCc1cccnc1	-3.34% [at 102 µM] (inactive)	
COc1ccc(NCc2nnc(SCc3ccccc3)n2-c2ccc(OC)cc2)cc1		50.1 µM (active)
CC1CCN(S(=O)(=O)c2ccc3c(ccn3CCC(=O)NCc3ccc(N(C)C)cc3)c2)CC1		10 µM (active)
Cc1ccc(OCCC(=O)OCC(=O)N2c3ccccc3NC(=O)C2(C)C)cc1	-0.939% (inactive)	
CCOc1ccc(NC(=O)NNC(=O)c2ccc(Cl)cc2Cl)cc1	11.1% [at 102 µM] (inactive)	
COc1cc(Cl)c(NC(=O)CC(C)S(=O)(=O)c2cc3c(cc2C)NC(=O)CO3)c(OC)c1 (stereo not drawn)	-34% (inactive)	
O=C(CN1C(=O)COc2ccc(S(=O)(=O)N3CCCCCC3)cc21)N1CCN(c2cccc(C(F)(F)F)c2)CC1	-31.2% (inactive)	
Cc1cc(Oc2ccc(Cl)cc2)nc(SCC(=O)c2ccccc2)n1	16.6% (inactive)	
CCN1C(=O)/C(=C2/Sc3ccccc3N2CCCS(=O)(=O)O)SC1=S		39.8 µM (active)
NC(=O)C1CCN(C(=O)c2ccc(F)c(S(=O)(=O)N3CCOCC3)c2)CC1	2.82% [at 2.33 µM] (inactive)	
COc1cc(OC)cc(-c2nc3nc(C)c(CCC(=O)Nc4ccc(C)cc4)c(C)n3n2)c1	6.77% (inactive)	
C=CCC1(C#N)C(=S)NC(C)=C(C(=O)OCC)C1c1ccccc1 (stereo not drawn)	1.33% [at 102 µM] (inactive)	
CCSc1ncc(Cl)c(C(=O)Nc2c(C(=O)c3ccccc3)oc3ccccc23)n1	-5.28% (inactive)	
COc1ccc(NC(=O)CSc2nnc(C3CC3)n2C)cc1S(=O)(=O)N1CCCCC1	-4.19% (inactive)	
